Test results: PubChem BioAssay AID1508600 (Functional Genomics Laboratory (NCATS/FGL), 2020)
Hit rate of the full screen: of about 53,000 sequences, about 3,700 (7%) were called active.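 How the source made its calls: active means gene knockdowns whose robust z-score for IL-1 alpha signal is at least 2 or at most -2, so actives lie on both sides; inactive means the rest.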 The sample as a whole holds a higher share of actives than the screen did.

Assay: Components of the Cytosolic LPS Sensing Pathway: Gene Identification via Genome-wide siRNA Screen;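 further: robust z of the log signal after scaling to non-targeting control siRNA wells of the plate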
Conditions: RAW264.7 macrophages, IL-1a HTRF, actives lie on both sides, screened at 100 nM (by protocol), cells primed 5 h with Pam3CSK4 first
How it was run: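 RAW264.7 mouse macrophages reverse-transfected with single siRNAs (100 nM final) for 48h, primed with Pam3CSK4 for 5 hours, then transfected with LipidA for 24 hour. Supernatant IL-1a read by HTRF; values normalized to negative-control median, log-transformed robust z-scores.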

Row | Sequence | z-score
1 | UCCAUACUACUCAUCAAAUTT against Olfr68 | 3.78 (active)
2 | GGAACUAACGGAAUUACUGTT against Arl3 | 0.951 (inactive)
3 | UAGCCACUCAUCAUUCUAATT against Gm10319 | 0.964 (inactive)
4 | GGAUCGAUCUGACAUCAAATT against Epyc | -0.31 (inactive)
5 | GCCUGGAGACUACAUAUCCTT against Cdc20 | -2.09 (active)
6 | GGGUGUGAAGUCAUGGUAUTT against Trmt9b | 0.503 (inactive)
7 | GCAGAAAAGGUCUACGUGCTT against Azgp1 | 1.8 (inactive)
8 | AAAAGCUUCACCUAACUAUTT against Ascc1 | 1.73 (inactive)
9 | GGACUGUGGCACAGAGAAATT against Hgfac | -0.116 (inactive)
10 | GCUACAAGUGUUGCCUGAATT against Slit1 | 1.21 (inactive)
11 | GCCAUAUAAUUUGACAGAGTT against Tarm1 | -0.0405 (inactive)
12 | CCUAGUAGCCGAGAAACAUTT against Olfr1137 | -0.705 (inactive)
13 | GGACACUGUACUCAAACCUTT against Cntnap5b | -2.86 (active)
14 | GGAUCUGGUGACAAACGUATT against Cabyr | 2.04 (active)
15 | GGUUAGCUUCUUAAAACCATT against Adcy10 | -0.605 (inactive)
16 | CCUUUGCCUUCAGUUUUAUTT against Pramel20 | 0.864 (inactive)
17 | GGUGAAGAGACUGGAGAACTT against Cavin2 | -0.277 (inactive)
18 | GCGCAAUAAGAUCUUCAUGTT against Ddx55 | 0.454 (inactive)
19 | GCUGUGAAGAAUCAGAUAGTT against Aatf | -0.155 (inactive)
20 | GCUGCUUGCUGACCUCCUATT against Olfr522 | 0.358 (inactive)
21 | GCCAUCUACUUUGUUAUAGTT against Kcnk4 | 0.725 (inactive)
22 | GGAAUAUUGGUUGUGAUGATT against Ralb | -0.197 (inactive)
23 | GGUCUAGAGCAAUUCCAUATT against Olfr656 | 1.51 (inactive)

Row | Sequence | z-score
24 | GGGUAAUAGACCAUUUCUUTT against Olfr124 | 0.255 (inactive)
25 | CAAUGACAGCAGAUGACGUTT against Crabp2 | 0.0834 (inactive)
26 | GGCUUAUCAUACCUGGUUGTT against Olfr691 | 0.404 (inactive)
27 | CGACUUUGGAGAAUUUCAATT against Synrg | -0.573 (inactive)
28 | GGCACAACAUCAUCUGUCUTT against Psmd9 | -2.05 (active)
29 | CCAUUGCAGCAUACUGUCCTT against Serpina1b | -0.402 (inactive)
30 | GGCUGAAGAACUCCUACAATT against Dennd1c | 2.17 (active)
31 | GCCAUAGGAGUGAUUGGAUTT against E130018O15Rik | -1.66 (inactive)
32 | GCAGGAGUCAAAUUUUCUATT against Nemp1 | -0.795 (inactive)
33 | GGGAAUAUUCAGUUGACAATT against Iigp1 | -1.14 (inactive)
34 | GGUAUUUCGAAACCUCCGUTT against H2-Q10 | 2.01 (active)
35 | GGCAAAGACGACCUCUCACTT against Vtcn1 | -1.56 (inactive)
36 | GGACUUGAAGAUGUACCAGTT against Il12a | 0.427 (inactive)
37 | GGUGAACUUGUGUCUCACUTT against Tango2 | 0.0582 (inactive)
38 | GGUCUGGUGUUGUAGGAUATT against Map1lc3b | 2.71 (active)
39 | CCUAGACGUGACUUAAUAUTT against Rabggtb | 2.09 (active)
40 | GCAGGUUGAACGACAGCGUTT against Dph5 | -0.349 (inactive)
41 | GUGACAAUGAAAAAUGUGUTT against Clec4b1 | -2.42 (active)
42 | GGUAGAGGUGGAAUGUAGCTT against Qprt | 1.36 (inactive)
43 | GGUUUCCUGAAGUUUUCAATT against Gnaz | 3.08 (active)
44 | GGAGUCUGCUGGUUUAGUGTT against Fmc1 | 0.0551 (inactive)
45 | CCUCUGUUGAACCAUCAUUTT against Gpr21 | 0.127 (inactive)
46 | GCCAACGCAGCAAAAGCUCTT against Rsrp1 | 0.0495 (inactive)

Row | Sequence | z-score
47 | GCAGCCAUACAGCUUAUAUTT against Cyb561d2 | 0.382 (inactive)
48 | GGCUACUCGGCCCUCUGUUTT against 4930404N11Rik | -1.67 (inactive)
49 | GGGCAACCCACAAUAAAAATT against B9d1 | -1.66 (inactive)
50 | GGCAACUGUGUUCUCACGATT against Ddx58 | -1.22 (inactive)
51 | GCUCGUACAUCUAUGGCUATT against Psmb6 | -0.633 (inactive)
52 | CCUGCAUCGUACGCUACUUTT against Pcgf2 | -1.83 (inactive)
53 | CCUCCAGAGUAUUGUCUAGTT against Ppfia3 | 1.26 (inactive)
54 | GGACGUGAAUGUGUUUGACTT against Cyp26b1 | 0.795 (inactive)
55 | GGAGCUGAGAAACAAGAUUTT against Bspry | -0.972 (inactive)
56 | GCAGGAUUCAAAGAUCUAATT against Kbtbd8 | -0.587 (inactive)
57 | GGAAAUAUCCUAAACAGAATT against Gdpd2 | -0.864 (inactive)
58 | GGCCUGGUGCUACUUCUCATT against Fam160a2 | -0.0704 (inactive)
59 | CCUAGCAUGUUUCUUGCUATT against Rnft2 | 0.46 (inactive)
60 | CCUCGACUUUUAUUUGGAUTT against Smg6 | -0.0389 (inactive)
61 | GGCCAACAAGGAAAACAUCTT against Bcas2 | 1.33 (inactive)
62 | GGUAUACAUGCUUCUCUCUTT against Olfr610 | -0.569 (inactive)
63 | GGAAGAAGAAGGAGCUAGATT against Slu7 | -2.2 (active)
64 | GGUCUCUGUAGAGAUGGCATT against 6820408C15Rik | -2.52 (active)
65 | GGUAGCAGACAGCUACCCUTT against Tnfsf15 | 0.405 (inactive)
66 | GGAACAAAAACCAUUGUGATT against Gng7 | -1.49 (inactive)
67 | GGACGAACAGUAUUAUACUTT against Lhx5 | 2.11 (active)
68 | GGCUAUCUACAAAAUGGUGTT against Vsnl1 | -1.31 (inactive)
69 | GGAUGAGAGGUAAAGUAACTT against Nptxr | 0.802 (inactive)
